# The list is not random: actives were taken first. Their share in the collection is about 1.9%.
# Giardia killer: kills Giardia lamblia; activity change, % at 7.66 µM, hits read low; Giardia lamblia trophozoite viability; AID 540267; 0.15% of 340,000 active; in the data active = activity change below about -80%; inconclusive = between about -30% and that limit;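 also: parasites exposed to compound for two days anaerobically before the ATP read; % is scaled to controls: 0 for no effect and ±100 for the full control effect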
#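 Viability, read as ATP luminescence: trophozoites at 100 cells/well, compound added, 48 hrs anaerobic at 37 deg C, then 15-30 min room-temperature development before reading.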
# IL2 activator: activates IL-2 in a cell-based reporter assay | IL-2 activation reporter assay, cell-based qHTS; stimulated with anti-CD3/CD4/CD28 beads; in transgenic mouse T cells | activation, % (series mostly up to about 46 µM) | 0.065% of 360,000 active | AID 652025; in the data active = activation above about 50%; inconclusive = mostly about 30% to 49%; also: 0% is about no effect
#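 Readout is EGFP and DsRed signal by fluorescent plate cytometry after 18 h at 37 degrees C. Transgenic mouse T cells (750/well) received compound for 60 min before bead stimulation (anti-CD3, anti-CD4, anti-CD28); memory T cells served as non-tolerant control.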
# RXFP1 agonist: agonists of human relaxin receptor RXFP1; HEK293T-RXFP1 cAMP TR-FRET, 30 min; response scale: percent of porcine relaxin response, buffer zero; AID 2676; Potency, µM (series often up to 57.5 µM), for the others: top-dose activation, most hits filed as activators; Q9HBX9; 0.3% of 370,000 active; also: potency is read from the fitted curve at half-maximal effect; % is scaled to controls: 0 for no effect and ±100 for the full control effect; nearly all actives have a fitted effect of over 60% in size
#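 Agonist response is measured as cAMP accumulation in an RXFP1-transfected HEK293T line under PDE4 inhibition. Values are scaled between buffer-only and 29 nM porcine relaxin, and EC50s come from standard Hill equation fits.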
# RXFP1 antag: blocks the human relaxin receptor RXFP1; Q9HBX9; HEK293-RXFP1, relaxin-stimulated cAMP HTRF, 30 min; active compounds read low; activity change, negative = inhibition, % at 57.5 µM; 0.59% of 350,000 active; AID 1259400;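 active = activity change of -60% or lower, but not beyond a set lower limit; inconclusive = change between -60% and -40%, or beyond the set limit; inactive = change above -40%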; also: % is scaled to controls: 0 for no effect and ±100 for the full control effect
# NPSR antag: blocks cAMP signaling of the human neuropeptide S receptor | Q6W5P4 | CHO-NPSR cells, cAMP TR-FRET, antagonist mode | Potency, µM (highest dose often 38.3 µM), for inactives: top-dose activity change, negative = inhibition, most hits filed as inhibitors | 1% of 220,000 active; also: potency is read from the fitted curve at half-maximal effect; % is scaled to controls: 0 for no effect and ±100 for the full control effect; nearly all actives have a fitted effect of over 50% in size
# Target sequence (Q6W5P4 whole entry, looked up): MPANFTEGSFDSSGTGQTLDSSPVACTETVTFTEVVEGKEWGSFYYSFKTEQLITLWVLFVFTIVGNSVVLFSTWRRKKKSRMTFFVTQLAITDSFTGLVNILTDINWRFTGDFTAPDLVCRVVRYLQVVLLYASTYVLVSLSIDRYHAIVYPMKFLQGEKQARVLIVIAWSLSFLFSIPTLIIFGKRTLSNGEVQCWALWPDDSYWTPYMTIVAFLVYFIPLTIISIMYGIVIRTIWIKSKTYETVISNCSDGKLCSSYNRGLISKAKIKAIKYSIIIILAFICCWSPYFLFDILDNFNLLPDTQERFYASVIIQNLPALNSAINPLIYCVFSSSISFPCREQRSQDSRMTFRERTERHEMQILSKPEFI
# BRCA1 expr up: activators of BRCA1 expression. MCF7-BRCA1-FFLuc reporter, luminescence, 48 h; response scale: scaled: vehicle 0%, 10 µM genistein 100%. Potency, µM (titrated, usually from 46.1 µM), for inactives: at the highest dose activation, actives largely listed as activators. 1.1% of 380,000 active. AID 624202; also: potency is read from the fitted curve at half-maximal effect; nearly all actives have a fitted effect of over 80% in size
#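 MCF7 cells carrying a BRCA1-firefly luciferase reporter (2000 cells/well, phenol-red free MEM) were attached for 2 h at 37 °C, then given compounds for 48 h. Luminescence was read 15 min after luciferase reagent; activity normalized to genistein (10 microM) and DMSO.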
# The depositor's hits bear a star; ? = inconclusive; . = no result given; [ ] = another dose, or the depositor's remark. Unless noted, calls follow the shape of the dose curve; as a rule, active = well fitted curve in the direction sought with a large enough effect; inconclusive = small, poorly fitted or top-dose-only effect, or another doubt; inactive = no such curve, though single readings can be large; an effect the other way counts as inactive or inconclusive.
SMILES,Giardia killer,IL2 activator,RXFP1 agonist,RXFP1 antag,NPSR antag,BRCA1 expr up
CCCCN(C(=O)Cc1cccs1)c1nnc(-c2cccnc2)s1,-4.7,0.3,-1.4%,-12.6,-8.0%[46.1 µM],3.16µM*
COc1ccc(OC)c2c1C(=O)c1ccccc1C2=O,-17.1,11.8,5.4%,1.5,-4.9%[46.1 µM],3.6%
COc1ccc(NC(C)C(=O)N/N=C/c2ccccc2OCc2ccc(Br)cc2)cc1 (configuration not stated),10.6,0.8,-1.0%,-2.2,?,3.98µM*
CCCCNc1nc(Oc2ccc(=O)n(-c3ccccc3)n2)nc(N(C)C)n1,.,.,-0.8%,-1.5,.,.
CCOC(=O)c1ccc(NC(=O)N(CC)CC)cc1,2.8,-0.3,-0.9%,-4.7,16.2%[46.1 µM],2.51µM*
CC1CC(C)CN(c2oc(-c3ccc(OCc4ccccc4Cl)cc3)nc2C#N)C1 (configuration not stated),19.7,.,.,.,.,16.9%
Nc1nnc(CC(=O)N/N=C/c2ccc(-c3ccc(F)cc3)o2)s1,-29.9,0.5,-2.3%,7.6,-2.8%,8.6%
CN1CCN(/N=C/c2ccc(N(c3ccccc3)c3ccccc3)cc2)CC1,0.4,4.9,0.8%,-12.6,-58.4%,-84.1%
CC(C)OC(=O)c1ccc(NC(=O)c2ccccc2)cc1,-20.9,-1.4,-0.3%,-3.2,-6.9%,2.51µM*
CCOc1ccc(NC(=O)c2ccco2)cc1,?,0.9,-1.5%,-6.2,-8.2%[46.1 µM],-38.9%
CCOc1ccc(C2=C(C(=O)CC)Sc3nncn3N2C(=O)CC)cc1,.,.,2.8%,?,.,.
CCN(CC)/[N+]([O-])=N/OCOC(=O)c1ccccc1OC(C)=O,.,.,.,.,.,4.3%
N#C/C(=N\Nc1cccc(C(F)(F)F)c1)C(=O)c1csc(-c2cccnc2)n1,-27.6,-1.1,5.7%,.,10µM*,-9.4%
CCN1CCN(c2cc(C)c3cc(NC(=O)/C=C/c4cccc(Cl)c4)ccc3n2)CC1,.,.,-1.2%,7.7,.,.
COCCNc1cc(N2CCN(C3CCCCC3)CC2)c2noc3c2c1C(=O)c1ccccc1-3,.,.,0.2%,-37.0,.,.
CCCn1nc(NC(=O)c2ccco2)c2cc3cc(C)ccc3nc21,10.2,0.2,5.2%,0.9,37.8%,39.7%
Cc1ccc(C(C)C)c(OCC(=O)Nc2nc3c(s2)CCCC3)c1,.,.,-1.4%,-85.0*,.,.
Cc1cc(C(=O)CSc2nnc(N)s2)c(C)n1C1CC1,0.4,4.5,1.4%,-3.7,.,7.94µM*
Brc1ccccc1-n1nnc(-c2nccs2)n1,-9.6,-2.5,1.4%,.,2.8%,4.47µM*
Cc1nc2cc(-c3ccc(Cl)cc3)nn2c(NCCN(C)C)c1C,-96.2*,-1.1,16.1%,-8.8,-48.2%,37.8%
Cc1ccc(C(=O)NCC(=O)OCC(=O)c2cccc3ccccc23)cc1,8.0,.,.,.,.,5.4%
Cc1cc(NC(=O)c2ccc(Cl)cc2)no1,-29.0,-1.6,0.5%,8.6,-5.2%[46.1 µM],3.98µM*
N#Cc1cccc(NC(=O)CSc2nnc(-c3n[nH]c4ccccc34)o2)c1,2.0,0.0,19.4%,-0.8,-1.5%,38.0%
O=S(=O)(c1ccccc1Br)N1CCN(c2nc(-c3ccccc3)nc3ccccc23)CC1,-9.8,.,.,.,.,10.1%
COc1ccc(N)c2c1C(=O)c1ccccc1C2=O,-3.9,0.5,1.2%,-18.9,12.6µM*,?
SMILES,Giardia killer,IL2 activator,RXFP1 agonist,RXFP1 antag,NPSR antag,BRCA1 expr up
N#Cc1c(-c2ccccc2)nc(SCC(=O)Nc2ccccc2)[nH]c1=O,-20.9,-0.1,26.3%,6.7,-31.9%,-14.8%
CC(=O)Nc1ccc(C(=O)OCC(=O)c2cccc([N+](=O)[O-])c2)cc1,-27.6,1.1,-1.1%,14.6,-6.0%,1.2%
O=C(Nc1ccc(Cl)cc1)c1cc2c(cc1O)[nH]c1ccccc12,9.3,-3.7,4.8%,-64.4*,-50.4%,-89.2%
CC(C)S(=O)(=O)c1oc(-c2ccc(F)cc2)nc1S(=O)(=O)c1ccccc1,.,.,0.4%,-105.7*,.,.
Cc1ccc2c(Cl)cc(Cl)c(O)c2n1,2.7,-1.0,.,-6.8,.,-92.1%
CCOc1cccc(/C=N/Nc2nc(N3CCCC3)nc(N3CCCC3)n2)c1O,2.1,-0.8,-1.2%,2.3,-4.8%,-51.1%
COC(=O)c1ccc(CCc2cc(O)ccc2O)cc1,12.7,-0.1,.,-71.9*,.,-2.4%
Cc1cccc(NC(c2cccc(Cl)c2)c2ccc3cccnc3c2O)n1 (configuration not stated),.,.,-0.3%,-5.5,.,.
CCOc1ccccc1C(=O)N(Cc1ccco1)Cc1ccccc1F,.,.,5.0%,-1.6,.,.
CCCC/C=C1\CCc2c([nH]c3ccccc23)C1=O,19.1,0.8,-1.5%,-18.2,-1.3%,1.41µM*
CCCn1nc([N+](=O)[O-])c(C(C#N)c2nc3ccccc3s2)c(Cl)c1=O (configuration not stated),?,-0.4,-3.3%,-32.7,10µM*,-68.1%
Cc1ccc(-c2nn(-c3ccccc3)cc2C(=O)Nc2ccc(C(=O)O)cc2)cc1,-3.5,1.3,-0.1%,-17.7,-39.8%,10µM*
COc1ccc2[nH]c3c(=O)n(Cc4ccc(C(=O)N5CCC(C(N)=O)CC5)cc4)c(=S)[nH]c3c2c1,-6.8,-0.5,21.8%,-35.5,-9.9%,-2.2%
Cc1ccc(CNc2nc3ccccc3n2C)cc1,5.6,-1.8,-2.2%,.,.,?
O=C(CCCCCn1c(=S)[nH]c2ccccc2c1=O)NCc1ccc2c(c1)OCO2,3.3,-1.3,-3.7%,-62.1*,-24.2%[46.1 µM],-18.4%
COc1ccc(-n2nc(C(=O)N3CCN(c4cccc(C)c4)C(C)C3)c3c4ccccc4n(C)c3c2=O)cc1 (configuration not stated),.,.,14.9%,-3.9,.,.
CCN(CC)S(=O)(=O)c1ccc2c(c1)N(CC(=O)Nc1c(C)cccc1C)C(=O)CO2,.,.,-0.5%,3.4,.,.
O=[N+]([O-])c1cccc(/C=C/c2nc[nH]c2[N+](=O)[O-])c1,-81.5*,-1.6,1.8%,0.4,-2.2%,34.0%
COc1cccc(CNC(=O)CCCn2c(=S)[nH]c3cc4c(cc3c2=O)OCO4)c1,-4.0,0.2,21.1%,-70.9*,.,-7.6%
COc1cc2nc(N3CCCN(C)CC3)nc(NC3CCN(Cc4ccccc4)CC3)c2cc1OC,.,.,.,.,.,-69.7%
CC(=O)c1cccc(NC(=O)COC(=O)c2ccccc2OCc2cccc(Br)c2)c1,.,.,.,.,.,12.7%
Cc1cccc(NC(=O)CSc2nnc(-c3n[nH]c4ccccc34)o2)c1,7.2,2.2,3.6%,-9.3,-5.2%,12.6µM*
c1ccc(CC2CCN(C3=Nc4cccc5cccc3c45)CC2)cc1,-13.1,-0.8,0.4%,-11.2,10µM*,-59.4%
CCOC(=O)C(=O)N(Nc1ccc(C)cc1)c1ccc(C)cc1,0.6,0.1,3.8%,-68.3*,24.5%,11.2µM*
C=CCNC(=S)Nc1sc2c(c1C(=O)OCC)CCN(C(=O)OCC)C2,8.7,-0.1,11.2%,-80.3*,-14.5%[46.1 µM],40.3%
CCn1c(O)c(C=Nc2ccccc2)sc1=S,6.1,3.8,1.6%,3.8,-17.3%,3.16µM*

# From PubChem BioAssay
